The values below come from PubChem BioAssay (NCI).

What all share (experiment): NCI-60 one-dose screen, 48 h (100 = growth as untreated, 0 = no growth, -100 = all killed)
What all share (details): 10 µM unless noted

In experiment [1] the test system is NCI-H23 lung.
The subject of experiment [2] is NCI-H226 lung.
Experiment [3] concerns NCI-H322M lung.
For experiment [4], the system named is NCI-H460 lung.
Experiment [5] has as its system NCI-H522 lung.
Experiment [6] has as its system A549/ATCC NSCLC.
Experiment [7] relates to 786-0 renal.
The test system of experiment [8] is COLO 205 colon.
In experiment [9] the test system is DU-145 prostate.
Experiment [10] has as its system MALME-3M melanoma.
For experiment [11], the system named is MDA-MB-231 breast.
For experiment [12], the system named is RXF 393 renal.
For experiment [13], the system named is SF-268 CNS.
In experiment [14] the test system is SF-295 CNS.
Experiment [15] deals with SF-539 CNS.
In experiment [16] the test system is UACC-257 melanoma.
In experiment [17] the test system is M14 melanoma.
For experiment [18], the system named is HCT-15 colon.
Experiment [19] concerns K-562 leukemia.

The panel holds about 83,000 compounds, 20% with a hit somewhere; the sample as a whole holds those more often.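 Negative percent growth values reflect cell death: -40 means 40% of the cells present at the start died, and -100 means all died.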 A number with no mark means an inactive call. Calls of active or inactive are those of the source. How the source made its calls: active means growth percent below 10; inactive means the rest.

On to `CCCCCCC/C(=N\N=C(N)N)c1ccc(O)cc1`, for which the growth was 57.5% in experiment [1]; -8.37% (active) in experiment [2]; 56.9% in experiment [3]; 26.7% in [4]; 47.7% in experiment [5]; 51.9% in experiment [6]. Moreover, the growth in experiment [7] was 63.1%; in experiment [8], -88.8% (active); in [9], 53.4%; in experiment [10] it was 50.6%; in experiment [11] it was -22.5% (active); in experiment [12] it was -35.5% (active). For the same compound, the growth in [13] was 45%; in experiment [14] it was 55.7%; in experiment [15], 63.5%; in [16], 27.1%; in experiment [17], 24.9%; in [18], 64%.
In the case of `Cc1scc2c1N(C(=O)CN1CCN(C)CC1)c1ccccc1NC2=O`, the growth in experiment [1] is 93.9%; in experiment [2] it was 109%; in experiment [3] it was 105%; in experiment [4], 124%; in experiment [5], 104%; in experiment [6] it was 104%. Further, the growth in [7] was 98.8%; in experiment [8] it was 108%; in experiment [9], 118%; in experiment [19] it was 108%; in experiment [10] it was 108%; in experiment [11], 99.6%. The growth in experiment [12] was 111%; in experiment [13] it was 110%; in [14] it was 101%; in experiment [15] it was 112%; in experiment [16], 106%; in experiment [17] it was 111%. The growth in experiment [18] was 107%.
Consider `COc1ccc(COC(C)=O)cc1`, for which the growth is 113% in experiment [1]; 104% in experiment [2]; 112% in experiment [3]; 111% in experiment [4]; 118% in experiment [5]; 100% in [6]. The growth is 99.4% in experiment [7]; 127% in experiment [8]; 110% in experiment [9]; 103% in [19]; 125% in experiment [11]; 108% in experiment [12]. The growth in [13] was 101%; in experiment [14], 116%; in experiment [15], 107%; in experiment [16], 109%; in experiment [17], 108%; in experiment [18], 97.6%.
Consider `O=C(Nc1ccc(Nc2ccncc2)cc1)c1ccc(Nc2ccnc3ccc([N+](=O)[O-])cc23)cc1[N+](=O)[O-]`, for which the growth in experiment [1] was 83%; in experiment [2], 103%; in [3], 89.5%; in experiment [4], 44.9%; in experiment [5], 43.2%; in experiment [6], 35.2%. For the same compound, the growth is 50.1% in experiment [7]; 122% in experiment [8]; 56.8% in experiment [9]; 107% in experiment [19]; -49.8% (active) in [10]; 94.9% in [11]. Moreover, the growth in experiment [12] is 35.9%; in experiment [13], -11.6% (active); in experiment [14] it was 19.4%; in [15], 53.3%; in experiment [16], 70.9%; in [17] it was 92.7%. Moreover, in [18], the growth is 86.7%.
For the compound `O=C(/C(=N/O)S(=O)(=O)c1ccccc1)c1cccs1`, the growth in experiment [1] is 94.2%; in experiment [2] it was 102%; in [3] it was 111%; in experiment [4], 102%; in experiment [5] it was 143%; in experiment [6] it was 106%. In addition, the growth in [7] was 99.8%; in experiment [8], 104%; in [9] it was 115%; in [19] it was 93.1%; in [10] it was 106%; in [11] it was 109%. Besides, the growth is 106% in experiment [13]; 104% in experiment [14]; 109% in experiment [15]; 106% in experiment [16]; 105% in experiment [17]; 105% in experiment [18].
Consider `CCOC(=O)c1c(C)nc(C)c(C(=O)OCC)c1-c1cccnc1`, for which the growth is 101% in experiment [1]; 106% in experiment [2]; 108% in experiment [3]; 101% in experiment [4]; 95.8% in experiment [5]; 103% in [6]. In addition, the growth in experiment [7] is 94.5%; in experiment [8] it was 101%; in experiment [9] it was 116%; in experiment [19] it was 92.4%; in experiment [10], 111%; in experiment [11], 113%. Moreover, the growth was 131% in experiment [12]; 106% in experiment [13]; 112% in experiment [14]; 97.1% in [15]; 108% in [16]; 95% in [17]. For the same compound, in [18], the growth is 97%.
For the compound `COc1ccc(-c2oc3cc(O)c(OC)c(O)c3c(=O)c2OC)cc1O`, the growth in experiment [1] is 16.1%; in [2] it was 73.5%; in experiment [3] it was 46.7%; in [4] it was 1.5% (active); in [5], -30.3% (active); in experiment [6], 19.7%. Moreover, the growth in experiment [7] is 23.2%; in [8], 101%; in experiment [9], -18.4% (active); in [19], 8.02% (active); in [10], 38.9%; in experiment [11], 11.1%. Also, the growth in experiment [12] is 7.24% (active); in experiment [13], 13.6%; in experiment [15], -16% (active); in experiment [16], 53.4%; in experiment [17], -24.8% (active).
Consider `Cc1ccccc1NC(=O)c1cc2ccccc2cc1O`, for which the growth was 10.9% in [1]; 77.1% in [2]; 24.6% in experiment [3]; 38% in experiment [4]; 12.2% in experiment [5]; 39.3% in experiment [6]. Further, the growth in [7] is 54.9%; in experiment [8], 119%; in experiment [9] it was 20.2%; in experiment [19], 10.9%; in experiment [10], -6.19% (active); in experiment [11] it was 70.6%. Further, the growth in experiment [12] was 22.2%; in [13], 21.1%; in experiment [14] it was 86.4%; in [15], 64.4%; in [16], 68.1%; in experiment [17], 58.1%. The growth in experiment [18] was 48.5%.
